# Compounds with a hit are over-represented: about 7.3% of the library has one in this group of screens.
# uPA surface inh = qHTS for Inhibitors of Cell Surface uPA Generation. AID 540303, 2011. actives 0.31% (n = 330,000). Potency, µM (top dose mostly 38.3 µM), without a hit: top-dose activity change, negative = inhibition, most hits filed as inhibitors. cell surface uPA generation assay, qHTS; active = well fitted inhibition curve with a large enough effect; inconclusive = small, poorly fitted or top-dose-only effect; inactive = no such curve, though single readings can be large or run the other way; tested in mouse RAW 264.7 cells; note: % is set by controls: 0 for no effect and ±100 for the full control effect; nearly all actives have a fitted effect of over 55% in size
# FLuc counter = qHTS profiling assay for firefly luciferase inhibitor/activator using purifed enzyme and Km concentrations of substrates (counterscreen for miR-21 project) | actives 6.9% (n = 360,000) | purified FLuc, Km substrates, luminescence inhibition | Luciferin 4-monooxygenase (Photinus pyralis), P08659 | Potency, µM (series often up to 57.5 µM), without a hit: at the top dose activity change, negative = inhibition, usual class: inhibitors;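 note: plate controls were vehicle for no effect and reference inhibitor for full effect; nearly all actives have a fitted effect of over 55% in size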
# Target sequence (P08659 whole entry, looked up): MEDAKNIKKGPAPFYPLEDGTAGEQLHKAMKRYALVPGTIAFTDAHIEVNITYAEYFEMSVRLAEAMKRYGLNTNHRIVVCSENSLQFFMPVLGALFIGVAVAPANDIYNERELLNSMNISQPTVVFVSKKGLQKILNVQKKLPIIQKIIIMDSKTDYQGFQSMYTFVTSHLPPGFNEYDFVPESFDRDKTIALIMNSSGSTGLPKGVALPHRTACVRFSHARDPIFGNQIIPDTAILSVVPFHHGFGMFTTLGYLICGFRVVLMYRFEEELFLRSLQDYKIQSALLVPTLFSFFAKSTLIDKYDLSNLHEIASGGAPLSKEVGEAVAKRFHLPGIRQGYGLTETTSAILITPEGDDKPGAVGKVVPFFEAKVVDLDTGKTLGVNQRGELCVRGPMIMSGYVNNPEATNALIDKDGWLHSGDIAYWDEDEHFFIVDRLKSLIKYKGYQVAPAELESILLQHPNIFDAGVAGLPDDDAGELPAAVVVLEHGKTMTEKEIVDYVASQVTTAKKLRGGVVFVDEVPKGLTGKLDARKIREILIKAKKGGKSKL
#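 Purified P. pyralis luciferase (10nM final) with 10uM D-luciferin and 10uM ATP (Km levels) in 50mM Tris acetate pH 7.5, 10mM Mg acetate, 0.01% Tween-20, 0.05% BSA; qHTS 6-point titration, ~60 µM downward; luminescence read.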
# NPC1 prom act = qHTS Assay for NPC1 Promoter Activators. Huh7 NPC1 promoter luciferase reporter, 24 h. AID 485313, 2010. Potency, µM (highest dose often 9.22 µM), without a hit: at the highest dose activation, most hits filed as activators. actives 2.4% (n = 320,000); note: % of control where 0% means no effect; nearly all actives have a fitted effect of over 60% in size
#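 Readout is luciferase luminescence, reflecting NPC1 promoter activation in stably transfected Huh7 cells after 24 h compound exposure at 37 °C in reduced-serum medium with 10% FBS.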
# ELG1 genotox = qHTS screen for small molecules that induce genotoxicity in human embryonic kidney (HEK293T) cells expressing luciferase-tagged ELG1; AID 504466, 2011; actives 1.3% (n = 330,000); Potency, µM (doses to about 46 µM), for inactives: at the top dose activity change, positive = activation, actives largely listed as activators; HEK293T ELG1-luciferase reporter, luminescence, 16 h; note: % of control where 0% means no effect; nearly all actives have a fitted effect of over 60% in size
#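 16 hr compound incubation (37 °C, 5% CO2) of HEK293T cells carrying luciferase-tagged ELG1; luciferase then measured by ONE-Glo luminescence after 30 min at RT.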
# Rab9 prom act = qHTS Assay for Rab9 Promoter Activators | Huh7 Rab9 promoter-luciferase reporter, luminescence, 24 h | Potency, µM (titrated, usually from 9.22 µM), for inactives: at the top dose activation, negative = inhibition, most hits filed as activators | actives 2.8% (n = 320,000) | AID 485297, 2010; note: % of control where 0% means no effect; nearly all actives have a fitted effect of over 60% in size
#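 Quantitative HTS format; Huh7 Rab9-luciferase reporter cells (1500/well) receive compound 2 h post-plating, incubate 24 h at 37 °C, then get luciferase reagent for 10 min before luminescence reading.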
# SMN2 splice up = qHTS Assay for Enhancers of SMN2 Splice Variant Expression | HEK293 SMN2-luciferase splicing reporter, luminescence, 30-36 h | Potency, µM (top dose mostly 46.1 µM), without a hit: at the top dose activity change, positive = activation, actives largely listed as activators | actives 2.8% (n = 210,000) | AID 1458, 2008; note: % of control where 0% means no effect; nearly all actives have a fitted effect of over 55% in size
#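 HEK293 cells carry an SMN2 minigene-luciferase reporter in which exon 7 inclusion puts luciferase in frame. Cells were seeded at 2000 cells/well, attached for 10-12 hours, then exposed to compounds for 30-36 hours at 37C before ONE-Glo luminescence.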
# * hit, by the source's call; ? = inconclusive; / = no result shown; [ ] = dose if it differs, or a comment. Unless noted, calls come from the whole dose curve; as a rule, active = well fitted curve in the direction sought with a large enough effect; inconclusive = small, poorly fitted or top-dose-only effect, or another doubt; inactive = no such curve, though single readings can be large; an effect the other way counts as inactive or inconclusive. Potency is the fitted concentration of half-maximal effect.
SMILES,uPA surface inh,FLuc counter,NPC1 prom act,ELG1 genotox,Rab9 prom act,SMN2 splice up
Cc1ccc(C(=O)NCc2ccc3c(c2)OCO3)cc1,11%,-3%,0%,7%,17%,/
O=c1[nH]cnc2c1ccn2C1OC(CO)C(O)C1O (stereo not drawn),4µM*,/,/,/,/,/
Cc1ccc(CC(=O)N(Cc2nc(-c3ccc(C)cc3)no2)C(C)C)cc1,/,-9%,/,/,/,-29%
O=C(N/N=C/c1ccc(Cl)cc1)c1ccc2c(c1)OCO2,?,3.4µM*,8%,?,26%,/
C=CCC(C)(O)c1cccs1 (stereo not drawn),/,/,/,/,/,-1%
Cc1csc2nc(-c3cccc(NC(=O)c4ccc(S(N)(=O)=O)cc4)c3)cn12,/,9.5µM*,/,/,/,/
Cc1ccc2c(=O)c(C(=O)c3ccc(F)cc3)cn(CC(=O)Nc3ccc4c(c3)OCCO4)c2n1,/,4%,/,/,/,/
O=C(CCCC(=O)c1ccc(O)cc1)c1ccc(O)cc1,0%,2.4µM*,3.5µM*,4.6µM*,?,/
CC(C)(C)N1C(=O)c2ccc(C(=O)Nc3ccc(-c4nc5ccccc5[nH]4)cc3)cc2C1=O,-7%,7%,1%,12%,0%,?
O=C(NN=C(Cc1ccccc1)Cc1ccccc1)c1ccccc1O,3%,12µM*,-6%,1%,-18%,1%
CCn1c(=O)c2sccc2n2c(CCCC(=O)N3CCN(c4ccc(OC)cc4)CC3)nnc12,/,4%,/,/,/,/
O=C(NNC(=O)c1ccncc1)Nc1ccc(Cl)cc1,11%,/,/,/,/,/
NC(=O)C1CCN(C(=O)c2cc3c(s2)CCCCC3)CC1,-3%,?,?,18%,3.5µM*,/
Cc1cc(C(=O)Nc2c(C)n(C)n(-c3ccccc3)c2=O)c2ccccc2n1,-3%,2%,2%,3%,0%,10%
CN(C)C(=O)CCCc1nc(-c2ccc(Cl)cc2)no1,/,?,?,15µM*,3.2µM*,14%
CC(=C/c1ccccc1)/C=C1/SC(N2CCOCC2)=NC1=O,-2%,15µM*,?,11%,?,?
Nc1nc(SCC(=O)Nc2ccc(OCc3ccccc3)cc2)n[nH]1,-9%,?,?,3%,?,/
O=C(NCCN1CCOCC1)c1cc(-c2cccc(Cl)c2)on1,-3%,-7%,4%,-20%,18%,/
O=C(/C=C/c1ccc2c(c1)OCO2)Nc1nc2ccc(F)cc2s1,?,?,1.8µM*,?,1.4µM*,/
Cc1cc(OCC(=O)N(C)C2CCCCC2)cc(C)c1Cl,4%,?,12%,?,2%,23%
Cc1cc(N2CCOCC2)nc2ccc(NC(=O)CCC(=O)N3CCN(c4ccccc4)CC3)cc12,2%,12µM*,?,9%,30%,/
CC(=O)N1CCCc2cc(S(=O)(=O)N3CCCC(C(=O)Nc4ccc(F)cc4F)C3)ccc21 (stereo not drawn),/,-6%,/,/,/,/
NCC1O[C@@H](O[C@@H]2C(O)[C@H](O[C@H]3OC(CO)C(O)C(N)C3O)[C@@H](N)C[C@H]2N)C(N)C(O)C1O (stereo partly drawn),/,/,/,/,/,5%
Cc1ccc(C(=O)Nc2ncc3c(Cl)cccc3n2)cc1,-10%,0.27µM*,?,?,0.16µM*,0.032µM*
Cc1ccc(NC(=O)COc2ccccc2C(=O)Nc2ccccc2)cc1Cl,-5%,?,4%,1%,-3%,-9%[1.84 µM]
SMILES,uPA surface inh,FLuc counter,NPC1 prom act,ELG1 genotox,Rab9 prom act,SMN2 splice up
O=C(O)c1ccc(N/N=C/c2ccc(C(F)(F)F)cc2)cc1,4%,0.21µM*,-16%,0.1µM*,?,-55%
CC1CCCN(c2ccc([N+](=O)[O-])cc2C(=O)c2ccccc2)C1 (stereo not drawn),0.16µM*,1%,-18%,11%,-21%,-37%
COc1ccccc1-c1ccc(SCC(=O)N2CCOCC2)nn1,0%,2%,-6%,4%,3%,1%
CC1=C2C(=COC(C)C2C)C(=O)C(C(=O)O)=C1O (stereo not drawn),/,/,/,/,/,7%
Clc1ccc(/C=N/Nc2nnc(Cl)c3ccccc23)cc1,4%,?,?,?,?,11µM*
Cc1cc(C(=O)CCl)c(C)n1Cc1ccco1,-7%,?,-7%,-17%,-12%,11%
Cc1nc2ccc(NC(=S)NC3CCCCC3)cc2nc1C,-8%,17µM*,?,6%,3.5µM*,17%
COc1ccc(NC(=O)CSc2nc(N)c3cc4c(nc3n2)CCCC4)c(OC)c1,/,12µM*,15%,4%,2%,9%
CCOc1ccc(-c2cc(C(=O)N3CCC(C)CC3)c3ccccc3n2)cc1,0%,/,/,/,/,/
CCc1ccc(OCC(=O)Nc2ccc(Cl)c(-c3nc4cc(C)cc(C)c4o3)c2)cc1,/,2%,/,/,/,-7%
CC(C)c1nc(N(C)S(C)(=O)=O)nc(-c2ccc(F)cc2)c1/C=C/C(O)CC(O)CC(=O)O (stereo not drawn),/,/,/,/,/,-5%
CN1c2ccccc2C(=O)/C(=C\Nc2ccc(F)cc2F)S1(=O)=O,0%,2.4µM*,2%,0%,-1%,/
O=C(CSc1nnc(-c2ccc(F)cc2)o1)N1CCCCC1,-1%,?,?,21µM*,?,/
O=C(Nc1nc(-c2ccc(S(=O)(=O)N3CCOCC3)cc2)cs1)c1ccccc1,-4%,-15%,-22%,-10%,-20%,-60%
Cc1c(C)c2ccc(OCC(=O)N(C)C)c(C)c2oc1=O,5%,-16%,-1%,?,-1%,?
O=C(Nc1cccc(F)c1)c1ccc2c(c1)OCCO2,-2%,4.8µM*,?,?,3.2µM*,/
Clc1ccc(OCc2nc(-c3ccncc3)no2)c(Cl)c1,4%,2.1µM*,0.89µM*,7.3µM*,0.63µM*,16µM*
O=C(Nc1cccc([N+](=O)[O-])c1)Nc1ccc2c(c1)CCC2,-12%,?,?,-1%,?,/
COc1ccc(Nc2cc(C)nc3ncnn23)cc1Cl,-4%,1%,?,?,19%,/
Cc1ccccc1N=C1NC(=O)CS1,0%,0%,-3%,1%,3%,-11%
COc1cccc(NC(=O)NCCC2=CCCCC2)c1,-9%,15µM*,3.5µM*,?,4.5µM*,14µM*
O=C(Nc1ccc(Cl)cc1)Nc1ccccc1C(=O)NCc1ccco1,?,19µM*,5%,18%,7%,13%
COc1ccc(CNC(=O)Nc2cccc(Cl)c2)cc1,5%,?,2.5µM*,?,?,/
O=S1(=O)N=C(Nc2ccc(N3CCOCC3)cc2)c2ccccc21,-19%,13µM*,7%,2%,7%,?

# Assay outcomes from PubChem.
